# Active and inactive are the calls of the source. Rule for the calls: active = hit-call score of the fitted dose curve at least 0.9, where 1 is the maximum; inactive = score below 0.9.
# Target: Transcriptional activator Myb (Homo sapiens) (UniProt P10242)
# Experiment: ATG_Myb_CIS: Attagene CIS-FACTORIAL HepG2 Assay for human Myeloblastosis (Myb) Proto-Oncogene Transcription Factor (AID 2282986)
# Conditions: HepG2 Attagene CIS-FACTORIAL Myb reporter transcription; actives raise or lower the signal
# Description: ATG_CIS is a cell-based, multiplexed-readout assay that uses HepG2, a human liver cell line, with measurements taken at 24 hours after chemical dosing in a 24-well plate.ATG_Myb_CIS is one of 52 assay component(s) measured or calculated from the ATG_CIS assay. It is designed to make measurements of mRNA induction, a form of inducible reporter, as detected with fluorescence intensity signals by Reverse transcription polymerase chain reaction (RT-PCR) and Capillary electrophoresis technology.Data from the assay component ATG_Myb_CIS was analyzed into 1 assay endpoint. This assay endpoint, ATG_Myb_CIS, was analyzed with bidirectional fitting relative to DMSO as the negative control and baseline of activity. Using a type of inducible reporter, measures of mRNA for gain or loss-of-signal activity can be used to understand the reporter gene at the transcription factor-level as they relate to the gene MYB. Furthermore, this assay endpoint can be referred to as a primary readout, because this assay has produced multiple assay endpoints where this one serves a reporter gene function. To generalize the intended target to other relatable targets, this assay endpoint is annotated to the dna binding intended target family, where the subfamily is MYB proteins.
# Human liver HepG2 cells are transiently transfected with multiple reporter transcription units (MRTUs) in 6-well plates using FuGene 6 reagent (Roche; 3 ml FuGene/1 mg DNA). The MRTU constructs are regulated by a cis-regulating element (promoter). […] A major difference between the CIS and TRANS system is that in CIS activities of endogenous TFs are measured, whereas the TRANS assay evaluates changes in activities of exogenous, chimeric NR-Gal4 proteins. […] At the end of 24 hour incubation, total RNA was isolated using TriZol reagent (Invitrogen). The isolated RNA is then reverse-transcribed using oligo(dT) primer and Mo-MLV reverse transcriptase (Invitrogen) with DNAse I (Ambion) treatment for 30 min. The one-tenth of the produced cDNA was amplified by PCR using Taq DNA polymerase (Invitrogen) and two reporter sequence-specific primers. The PCR products were fluorescently labeled by primer extension with 6-arboxyfluorescein (6-FAM) 5'-labeled reporter sequence-specific primer (2 min at 95 C, 20 s at 68 C and 10 min at 72 C) and these products were digested with 5U of HpaI (New England Biolabs) for 2h at 37 C. The fragments were purified using Qiaquick PCR columns (Qiagen), analyzed on an ABI 3130xL genetic analyzer (Applied Biosystems) with peak positions identified by using a set of X-rhodamine (ROX)-labeled MapMarker1000 molecular weight standards (BioVentures). The raw capillary electrophoresis data was processed using Attagraph software (Attagene).
# Sequence of Transcriptional activator Myb (Homo sapiens) (P10242 whole entry, looked up): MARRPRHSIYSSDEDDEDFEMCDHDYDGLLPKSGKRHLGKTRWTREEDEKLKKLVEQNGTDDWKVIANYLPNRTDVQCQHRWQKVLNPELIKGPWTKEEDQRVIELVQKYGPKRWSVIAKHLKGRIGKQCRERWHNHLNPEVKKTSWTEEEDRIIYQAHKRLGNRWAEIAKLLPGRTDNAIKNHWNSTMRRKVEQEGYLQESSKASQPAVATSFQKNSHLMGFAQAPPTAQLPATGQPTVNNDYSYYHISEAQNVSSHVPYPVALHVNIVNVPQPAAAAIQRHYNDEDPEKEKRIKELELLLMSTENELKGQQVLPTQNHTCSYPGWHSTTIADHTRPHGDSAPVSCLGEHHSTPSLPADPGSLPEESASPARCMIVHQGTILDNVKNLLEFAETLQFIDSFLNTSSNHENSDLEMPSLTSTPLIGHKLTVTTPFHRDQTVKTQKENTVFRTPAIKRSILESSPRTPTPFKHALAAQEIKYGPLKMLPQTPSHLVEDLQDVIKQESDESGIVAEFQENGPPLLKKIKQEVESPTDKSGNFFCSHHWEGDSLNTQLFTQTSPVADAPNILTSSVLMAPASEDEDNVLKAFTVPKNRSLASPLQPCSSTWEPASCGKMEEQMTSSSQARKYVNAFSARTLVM
Structure (SMILES),outcome,AC50
CNC(=O)ON=C(SC)C(=O)N(C)C,inactive,–
C#CCC1=C(C)C(OC(=O)C2C(C=C(C)C)C2(C)C)CC1=O (stereo not given),–,93.4 µM (active)
CSc1nnc(C(C)(C)C)c(=O)n1N,inactive,–
S=C1NCCN1,inactive,–
C[Si](Cn1cncn1)(c1ccc(F)cc1)c1ccc(F)cc1,inactive,–
C#CC(C)(C)NC(=O)c1cc(Cl)cc(Cl)c1,inactive,–
CCOC(=O)CC(SP(=O)(OC)OC)C(=O)OCC (stereo not given),inactive,–
CNC(=O)Oc1cccc2c1OC(C)(C)O2,inactive,–
CCOP(=S)(OCC)Oc1ccc([N+](=O)[O-])cc1,inactive,–
CCOP(=O)(OCC)Oc1cc(C)nc(C(C)C)n1,inactive,–
CCNc1nc(Cl)nc(NC(C)(C)C#N)n1,inactive,–
Cc1nn(-c2cc(NS(C)(=O)=O)c(Cl)cc2Cl)c(=O)n1C(F)F,inactive,–
C=C(C)[C@H]1Cc2c(ccc3c2O[C@@H]2COc4cc(OC)c(OC)cc4[C@@H]2C3=O)O1,inactive,–
CCCSP(=O)(OCC)SCCC,inactive,–
CSC1=N[C@@](C)(c2ccccc2)C(=O)N1Nc1ccccc1,inactive,–
Cc1ccn2nc(S(=O)(=O)Nc3c(F)cccc3F)nc2n1,inactive,–
CC1=NNC(=O)N(/N=C/c2cccnc2)C1,inactive,–
CCc1cnc(C2=NC(C)(C(C)C)C(=O)N2)c(C(=O)O)c1 (stereo not given),inactive,–
COc1ccc(C(=CC(=O)N2CCOCC2)c2ccc(Cl)cc2)cc1OC,inactive,–
CC(C1CC1)C(O)(Cn1cncn1)c1ccc(Cl)cc1 (stereo not given),inactive,–

Structure (SMILES),outcome,AC50
CC(C)[C@H](C(=O)O[C@H](C#N)c1cccc(Oc2ccccc2)c1)c1ccc(Cl)cc1,inactive,–
Cc1cc(C2CC2)nc(Nc2ccccc2)n1,–,79.1 µM (active)
CCOP(=S)(OCC)OC(Cl)C(Cl)(Cl)Cl (stereo not given),inactive,–
CN(C)C(=O)Nc1cccc(C(F)(F)F)c1,inactive,–
CN(C)[C@@H]1C(=O)C(C(N)=O)=C(O)[C@@]2(O)C(=O)C3=C(O)c4c(O)cccc4[C@@](C)(O)[C@H]3[C@H](O)[C@@H]12,inactive,–
FC(F)C(F)(F)OCC(Cn1cncn1)c1ccc(Cl)cc1Cl (stereo not given),inactive,–
CCc1cccc(CC)c1N(COC)C(=O)CCl,inactive,–
CNC(=O)ON=C(C)SC,inactive,–
O=c1ccc(=O)[nH][nH]1,inactive,–
CC1(C(=O)Nc2ccc(O)c(Cl)c2Cl)CCCCC1,inactive,–
CCOP(=S)(OCC)Oc1cc(C)nc(C(C)C)n1,inactive,–
CCOP(=S)(Oc1cnc(C(C)(C)C)nc1)OC(C)C (stereo not given),inactive,–
CON=C(C(=O)OC)c1ccccc1CON=C(C)c1cccc(C(F)(F)F)c1,inactive,–
CCCCN(CC)c1c([N+](=O)[O-])cc(C(F)(F)F)cc1[N+](=O)[O-],inactive,–
O=C(O)c1cc(Oc2ccc(C(F)(F)F)cc2Cl)ccc1[N+](=O)[O-],inactive,–
CCCOc1nn(C(=O)NS(=O)(=O)c2ccccc2C(=O)OC)c(=O)n1C,inactive,–
CC(=NC#N)N(C)Cc1ccc(Cl)nc1,inactive,–
CC(COc1ccc(Oc2ccccc2)cc1)Oc1ccccn1 (stereo not given),inactive,–
CC[C@H](C)[C@H]1O[C@]2(C=C[C@@H]1C)C[C@@H]1C[C@@H](C/C=C(\C)[C@@H](O[C@H]3C[C@H](OC)[C@@H](O[C@H]4C[C@H](OC)[C@@H](NC)[C@H](C)O4)[C@H](C)O3)[C@@H](C)/C=C/C=C3\CO[C@@H]4[C@H](O)C(C)=C[C@@H](C(=O)O1)[C@]34O)O2,inactive,–
Nc1c(Cl)cc([N+](=O)[O-])cc1Cl,inactive,–

# — PubChem BioAssay (EPA / NIEHS)
